In PubChem BioAssay (EPA / NIEHS):
The source made the active and inactive calls. Rule for the calls: active = hit-call score of the fitted dose curve at least 0.9, where 1 is the maximum; inactive = score below 0.9.

How the values were obtained:
[1] = read-out: Forkhead box O1 (FOXO1), FOXO1 (gene 2308); experiment: LTEA_HepaRG_FOXO1: Life Technologies and Expression Analysis (LTEA) Assay for Forkhead box O1 (FOXO1) using HepaRG (AID 2283456); settings: mRNA level, 48 h; actives raise or lower the signal
Outline: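 Using one lot of HepaRG hepatic cells kept in 0.5% DMSO, the team applied test chemicals in duplicate, half-log dilutions from 100 uM, for 48 h. Expression, normalised to ACTB/GAPDH/POLR2A, was compared with vehicle in either direction.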

[2] = read-out: growth arrest and DNA damage 45 (GADD45A), GADD45A (gene 1647); experiment: LTEA_HepaRG_GADD45A: Life Technologies and Expression Analysis (LTEA) Assay for growth arrest and DNA damage 45 (GADD45A) using HepaRG (AID 2283458); settings: mRNA level, 48 h; actives raise or lower the signal
Outline: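 Transcript induction or loss, quantified by TaqMan qRT-PCR against three housekeeping genes, is the read-out. HepaRG cells received chemicals for 48 h across eight half-log concentrations from 100 uM in 0.5% DMSO; gain and loss fitted relative to DMSO.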

[3] = read-out: Forkhead box O3 (FOXO3), FOXO3 (gene 2309); experiment: LTEA_HepaRG_FOXO3: Life Technologies and Expression Analysis (LTEA) Assay for Forkhead box O3 (FOXO3) using HepaRG (AID 2283459); settings: mRNA level, 48 h; actives raise or lower the signal
Outline: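 Gene-expression endpoint: FOXO3 transcript level by qRT-PCR in HepaRG cultures treated 48 h with chemicals up to 100 uM (half-log, 0.5% DMSO vehicle).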

[4] = read-out: ABC Transporter (ABCB1), ABCB1 (gene 5243); experiment: LTEA_HepaRG_ABCB1: Life Technologies and Expression Analysis (LTEA) Assay for ABC Transporter (ABCB1) using HepaRG (AID 2283460); settings: mRNA level, 48 h; actives raise or lower the signal
Outline: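 Human liver HepaRG line treated 48 h with up to 100 uM compound (eight half-log points, 0.5% DMSO); ABCB1 mRNA change fitted bidirectionally against DMSO controls.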

[5] = read-out: growth arrest and DNA damage 45 (GADD45B), GADD45B (gene 4616); experiment: LTEA_HepaRG_GADD45B: Life Technologies and Expression Analysis (LTEA) Assay for growth arrest and DNA damage 45 (GADD45B) using HepaRG (AID 2283461); settings: mRNA level, 48 h; actives raise or lower the signal
Outline: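 Differentiated HepaRG cells, plated 48 h then switched to serum-free induction medium, were exposed 48 h in duplicate to eight half-log concentrations from 100 uM in 0.5% DMSO; mRNA quantified by qRT-PCR, normalized to ACTB/GAPDH/POLR2A, bidirectional fit versus DMSO.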

[6] = read-out: ABC Transporter (ABCC3), ABCC3 (gene 8714); experiment: LTEA_HepaRG_ABCC3: Life Technologies and Expression Analysis (LTEA) Assay for ABC Transporter (ABCC3) using HepaRG (AID 2283462); settings: mRNA level, 48 h; actives raise or lower the signal
Outline: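 HepaRG cells in serum-free induction medium were exposed for 48 h in duplicate to 8-point half-log concentrations topping at 100 uM in 0.5% DMSO. ABCC3 mRNA was measured by qRT-PCR normalized to ACTB, GAPDH and POLR2A, with bidirectional fitting versus DMSO.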

[7] = read-out: ABC Transporter (ABCB11), ABCB11 (gene 8647); experiment: LTEA_HepaRG_ABCB11: Life Technologies and Expression Analysis (LTEA) Assay for ABC Transporter (ABCB11) using HepaRG (AID 2283463); settings: mRNA level, 48 h; actives raise or lower the signal
Outline: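 Using HepaRG cultures held in 0.5% DMSO, chemicals were tested at half-log dilutions from 100 uM for 48 h. Induction or suppression of ABCB11 mRNA, normalized to ACTB, GAPDH and POLR2A, was fitted bidirectionally against vehicle.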

[8] = read-out: ABC Transporter (ABCC2), ABCC2 (gene 1244); experiment: LTEA_HepaRG_ABCC2: Life Technologies and Expression Analysis (LTEA) Assay for ABC Transporter (ABCC2) using HepaRG (AID 2283464); settings: mRNA level, 48 h; actives raise or lower the signal
Outline: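 HepaRG cells were plated 48 h, switched to serum-free induction medium, then exposed in duplicate for 48 h to 8 concentrations (top 100 uM, half-log steps, 0.5% DMSO). ABCC2 mRNA was measured by qRT-PCR normalized to ACTB/GAPDH/POLR2A; bidirectional fitting versus DMSO.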

[9] = CEETOX_H295R_TESTO: CeeTox H295R High-throughput Steroidogenesis Assay for Testosterone (TESTO) (AID 2283457); settings: actives raise or lower the signal;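 for AC50: cells exposed to chemicals for 48 h before medium collection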
Outline: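 H295R human adrenal cells in DMEM/F12 with ITS+ and Nu-Serum, exposed to chemicals for 48 h. Testosterone in medium measured by MTBE extraction, reverse-phase HPLC-MS/MS; bidirectional fit versus DMSO baseline. MTT viability checked in same wells.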

[10] = read-out: Broad substrate specificity ATP-binding cassette transporter ABCG2 (Homo sapiens) (UniProt Q9UNQ0); experiment: LTEA_HepaRG_ABCG2: Life Technologies and Expression Analysis (LTEA) Assay for ABC Transporter (ABCG2) using HepaRG (AID 2283465); settings: mRNA level, 48 h; actives raise or lower the signal
Outline: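 Gene expression of ABCG2 in HepaRG liver cells is quantified by qRT-PCR following 48 h exposure across an eight-point series topping at 100 uM. Values come from bidirectional fitting relative to DMSO vehicle.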

Measured: AC50

Broad substrate specificity ATP-binding cassette transporter ABCG2 (Homo sapiens), sequence (Q9UNQ0 whole entry, looked up): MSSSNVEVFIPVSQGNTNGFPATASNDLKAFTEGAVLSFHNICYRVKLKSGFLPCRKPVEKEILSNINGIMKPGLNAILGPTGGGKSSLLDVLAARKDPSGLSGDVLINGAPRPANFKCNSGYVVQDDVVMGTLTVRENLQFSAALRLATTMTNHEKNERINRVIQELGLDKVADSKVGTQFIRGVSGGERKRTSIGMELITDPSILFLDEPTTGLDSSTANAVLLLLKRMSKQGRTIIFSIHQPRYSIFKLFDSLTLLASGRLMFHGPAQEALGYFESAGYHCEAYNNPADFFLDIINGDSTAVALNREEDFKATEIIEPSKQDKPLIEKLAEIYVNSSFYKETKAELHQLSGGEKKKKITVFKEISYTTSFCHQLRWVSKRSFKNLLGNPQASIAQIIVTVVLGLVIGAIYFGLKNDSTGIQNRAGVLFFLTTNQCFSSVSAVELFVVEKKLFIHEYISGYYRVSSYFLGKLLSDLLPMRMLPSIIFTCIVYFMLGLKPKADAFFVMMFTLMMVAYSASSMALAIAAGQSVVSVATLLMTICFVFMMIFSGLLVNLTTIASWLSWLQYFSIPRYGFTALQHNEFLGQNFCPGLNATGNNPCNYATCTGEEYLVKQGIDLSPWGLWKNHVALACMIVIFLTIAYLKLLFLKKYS

Cc1cc(-c2ccc(N)c(C)c2)ccc1N
active: [3] 18 µM | [5] 50 µM | [7] 22.4 µM
not listed: [9] | [10]
inactive: all other assays above

CCOP(=S)(OCC)SCSC(C)(C)C
active: [7] 18.6 µM
not listed: [9] | [10]
inactive: all other assays above

CCC(=O)O[C@H]1CC[C@H]2[C@@H]3CCC4=CC(=O)CC[C@]4(C)[C@H]3CC[C@]12C
active: [9] 3.77 µM | [5] 0.101 µM | [7] 9.78 µM
not listed: [4]
inactive: all other assays above

Cc1cc(O)ccc1Cl
not listed: [8] | [9] | [10]
inactive: all other assays above

COS(=O)(=O)OC
not listed: [9]
inactive: all other assays above

Cc1cc2c3c(c1)C(c1ccccc1)=N[C@@H](NC(=O)c1ccncc1)C(=O)N3CC2
active: [3] 50 µM | [4] 5.26 µM | [10] 10.1 µM
not listed: [9]
inactive: all other assays above

CCCCCCCCOC(=O)c1ccccc1C(=O)OCCCCCCCC
not listed: [9]
inactive: all other assays above

CC(c1ccc(O)cc1)(c1ccc(O)cc1)c1ccc(O)cc1
inactive: [2] | [6]
active: [1] 73.5 µM | [3] 70.9 µM | [4] 72.9 µM | [5] 35.9 µM | [7] 20.8 µM | [8] 81 µM | [10] 33.8 µM

O=C(O)C(F)(F)C(F)(F)C(F)(F)C(F)(F)C(F)(F)C(F)(F)C(F)(F)C(F)(F)C(F)(F)F
active: [1] 81.6 µM | [2] 85.5 µM | [6] 88.5 µM | [7] 61 µM | [8] 94.8 µM
inactive: [3] | [5]

CC#Cc1cc(C)nc(Nc2ccccc2)n1
active: [3] 7.38 µM | [5] 19.2 µM | [7] 9.09 µM
not listed: [9] | [10]
inactive: all other assays above

O=C(O)C(F)(F)C(F)(F)C(F)(F)C(F)(F)C(F)(F)C(F)(F)C(F)(F)C(F)(F)F
active: [2] 74.6 µM | [3] 50 µM | [4] 75.3 µM | [5] 16.8 µM | [7] 90.4 µM | [8] 82.7 µM
inactive: [1] | [6]

O=NN(c1ccccc1)c1ccccc1
active: [2] 78.8 µM
not listed: [4] | [9] | [10]
inactive: all other assays above

CCCCCCCCCC[N+](C)(C)CCCCCCCCCC
inactive: [1] | [2] | [4]
active: [3] 76.7 µM | [5] 78.8 µM | [6] 79.8 µM | [7] 15.8 µM | [8] 94.2 µM | [10] 72.8 µM

O=C(O)C(F)(F)C(F)(F)C(F)(F)C(F)(F)C(F)(F)F
active: [10] 9.92 µM
not listed: [9]
inactive: all other assays above

ClC(Cl)=C(c1ccc(Cl)cc1)c1ccc(Cl)cc1
active: [2] 0.0693 µM | [4] 23.2 µM | [8] 10.8 µM
not listed: [9] | [10]
inactive: all other assays above

Cc1ccccc1CO[C@@H]1C[C@@]2(C(C)C)CC[C@]1(C)O2
active: [9] 35 µM | [4] 50 µM | [8] 75.1 µM
not listed: [10]
inactive: all other assays above

CC(C)C(=O)OCC(C)(C)C(OC(=O)C(C)C)C(C)C (stereo unspecified)
not listed: [4] | [9] | [10]
inactive: all other assays above

NS(=O)(=O)C(F)(F)C(F)(F)C(F)(F)C(F)(F)C(F)(F)C(F)(F)C(F)(F)C(F)(F)F
inactive: [9]
active: [1] 24.9 µM | [2] 29.1 µM | [3] 6.91 µM | [4] 9.25 µM | [5] 20.9 µM | [6] 12.5 µM | [7] 7.12 µM | [8] 10.1 µM | [10] 3.42 µM

O=S(=O)(O)C(F)(F)C(F)(F)C(F)(F)C(F)(F)F
not listed: [9] | [10]
inactive: all other assays above

Nc1ccc(-c2ccc(N)cc2)cc1
active: [4] 0.0737 µM | [7] 3.77 µM
not listed: [9] | [10]
inactive: all other assays above

CN(C)CCO
not listed: [9] | [10]
inactive: all other assays above

CN(C)c1nc(=O)n(C2CCCCC2)c(=O)n1C
not listed: [9] | [10]
inactive: all other assays above

c1cc2ccc3cccc4ccc(c1)c2c34
active: [9] 29.5 µM | [10] 4.08 µM
not listed: [4]
inactive: all other assays above

ClC1=C(Cl)[C@]2(Cl)[C@@H]3[C@@H](Cl)[C@H]4O[C@H]4[C@@H]3C1(Cl)C2(Cl)Cl
not listed: [4] | [9] | [10]
inactive: all other assays above

CC1=C2C[C@H]3[C@@H](CC=C4C[C@@H](O)CC[C@@]43C)[C@@H]2CC[C@]12O[C@@H]1C[C@H](C)CN[C@H]1[C@H]2C
not listed: [4] | [10]
inactive: all other assays above

Clc1ccc(C(Cl)(Cl)Cl)cc1
not listed: [9]
inactive: all other assays above

ClC1=C(Cl)[C@]2(Cl)[C@@H]3[C@@H]4C[C@@H]([C@H]5O[C@@H]45)[C@@H]3[C@@]1(Cl)C2(Cl)Cl
active: [3] 0.0321 µM | [4] 0.0325 µM | [8] 4.03 µM
not listed: [9] | [10]
inactive: all other assays above

C[C@]12CCC(=O)C=C1CC[C@@H]1[C@@H]2CC[C@]2(C)C(=O)CC[C@@H]12
inactive: [1] | [3] | [5] | [6]
active: [2] 50 µM | [7] 2.67 µM | [8] 50 µM

CCC(C)(c1ccc(O)cc1)c1ccc(O)cc1
active: [7] 88.1 µM
not listed: [9] | [10]
inactive: all other assays above

Clc1ccc(Cl)cc1
not listed: [9] | [10]
inactive: all other assays above
